The text below walks through data of PubChem BioAssay (EPA / NIEHS).

By AC50 is commonly meant the concentration giving half of the maximal activity seen.

Active and inactive are the calls of the source. How the source made its calls: active means hit-call score of the fitted dose curve at least 0.9, where 1 is the maximum; inactive means score below 0.9.

Read-out in experiment [1]: Vascular endothelial growth factor receptor 2 (Homo sapiens) (UniProt P35968)
Description: BSK_4H_VEGFRII: BioMAP Diversity Plus: 4H Assay for Vascular endothelial growth factor receptor 2 (VEGFR2) Biomarker Activity (AID 2283031). The conditions noted are these: primary human endothelial cells (HUVEC); actives raise or lower the signal. A digest of the protocol:
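Primary human umbilical vein endothelial cells in the BioMAP 4H system were dosed with test chemical, and 24 h later VEGFRII was measured by ELISA. Activity was fitted bidirectionally against DMSO as negative control and baseline.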

Read-out in experiment [2]: Human Leukocyte Antigen - DR isotype (HLADR), HLA-DRA (gene 3122)
In words: BSK_BE3C_HLADR: BioMAP Diversity Plus: BE3C Assay for Human Leukocyte Antigen - DR isotype (HLADR) Biomarker Activity (AID 2283032). The note with it: primary human bronchial epithelial cells; actives raise or lower the signal. Put shortly:
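Signal came from an ELISA for HLA-DR in human bronchial epithelial primary cells harvested 24 h after treatment; gain- and loss-of-signal fitting used DMSO controls as reference.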

Read-out in experiment [3]: Vascular cell adhesion molecule 1 (VCAM1), VCAM1 (gene 7412)
Description: BSK_4H_VCAM1: BioMAP Diversity Plus: 4H Assay for Vascular cell adhesion molecule 1 (VCAM1) Biomarker Activity (AID 2283033).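 Further: cell-surface VCAM-1 protein measured by ELISA.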 The note with it: primary human endothelial cells (HUVEC); actives raise or lower the signal. A digest of the protocol:
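Endpoint derived from bidirectional fitting against DMSO controls of VCAM-1 ELISA signal in umbilical vein endothelial cells sampled at 24 h following treatment.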

Read-out in experiment [4]: Monokine induced gamma interferon (MIG), CXCL9 (gene 4283)
In words: BSK_BE3C_MIG: BioMAP Diversity Plus: BE3C Assay for Monokine induced gamma interferon (MIG) Biomarker Activity (AID 2283035).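 Further: MIG protein measured by ELISA in BE3C cultures after 24 h of dosing.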 The note with it: primary human bronchial epithelial cells; actives raise or lower the signal. Put shortly: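 MIG level was determined by ELISA after 24 h chemical treatment of primary human bronchial epithelial cells. Values were fitted bidirectionally with DMSO as the negative control and activity baseline.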

Read-out in experiment [5]: Transforming growth factor beta 1 (TGFb1), TGFB1 (gene 7040)
Description: BSK_BE3C_TGFb1: BioMAP Diversity Plus: BE3C Assay for Transforming growth factor beta 1 (TGFb1) Biomarker Activity (AID 2283036;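 further: TGF-b1 protein level measured by ELISA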). The conditions noted are these: primary human bronchial epithelial cells; actives raise or lower the signal. Put shortly: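 In this human primary bronchial epithelial system, an ELISA quantified TGF-b1 one day after dosing. Endpoint changes in either direction were fitted relative to DMSO.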

Read-out in experiment [6]: Plasminogen activator inhibitor-1 (PAI1), SERPINE1 (gene 5054)
Description: BSK_BE3C_PAI1: BioMAP Diversity Plus: BE3C Assay for Plasminogen activator inhibitor-1 (PAI1) Biomarker Activity (AID 2283037). The note with it: primary human bronchial epithelial cells; actives raise or lower the signal. A digest of the protocol:
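PAI-1 biomarker levels in treated human bronchial epithelial cells are determined by ELISA at 24 h. Both increases and decreases relative to DMSO are fitted.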

Read-out in experiment [7]: urokinase plasminogen activator (uPA), PLAU (gene 5328)
Description: BSK_BE3C_uPA: BioMAP Diversity Plus: BE3C Assay for urokinase plasminogen activator (uPA) Biomarker Activity (AID 2283038).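 Further: uPA protein level quantified by ELISA in cell cultures; uPA read one day after compound addition.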 The note with it: primary human bronchial epithelial cells; actives raise or lower the signal. Put shortly: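 Human primary bronchial epithelial cells were exposed to chemical for 24 h, then uPA levels were measured by ELISA. Responses were fitted bidirectionally against DMSO as negative control and baseline. Parallel SRB staining of total protein gauged overt cytotoxicity.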

Read-out in experiment [8]: Urokinase-type plasminogen activator receptor (uPAR), PLAUR (gene 5329)
Description: BSK_BE3C_uPAR: BioMAP Diversity Plus: BE3C Assay for Urokinase-type plasminogen activator receptor (uPAR) Biomarker Activity (AID 2283039).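 Further: cells exposed to compound for one day before measurement.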 The conditions noted are these: primary human bronchial epithelial cells; actives raise or lower the signal. A digest of the protocol: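 A uPAR ELISA serves as the readout, taken 24 h after treating primary human bronchial epithelial cells. Responses in either direction are fitted against DMSO, which defines baseline activity.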

Read-out in experiment [9]: Interleukin-6 (IL6), IL6 (gene 3569)
Description: BSK_CASM3C_IL6: BioMAP Diversity Plus: CASM3C Assay for Interleukin-6 (IL6) Biomarker Activity for (AID 2283040). The conditions noted are these: primary human coronary artery smooth muscle cells; actives raise or lower the signal.

Read-out in experiment [10]: Tissue plasminogen activator (tPA), PLAT (gene 5327)
Description: BSK_BE3C_tPA: BioMAP Diversity Plus: BE3C Assay for Tissue plasminogen activator (tPA) Biomarker Activity (AID 2283041).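 Further: tPA level quantified by ELISA one day after compound addition.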 The note with it: primary human bronchial epithelial cells; actives raise or lower the signal. A digest of the protocol:
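Bidirectional curve fitting relative to DMSO defined activity, with tPA detected by ELISA in chemically treated human bronchial epithelial primary cells at 24 hours.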

Read-out in experiment [11]: Interleukin-8 (IL8), CXCL8 (gene 3576)
Description: BSK_CASM3C_IL8: BioMAP Diversity Plus: CASM3C Assay for Interleukin-8 (IL8) Biomarker Activity (AID 2283042).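 Further: IL-8 protein level quantified by ELISA.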 The conditions noted are these: primary human coronary artery smooth muscle cells; actives raise or lower the signal.

Read-out in experiment [12]: Human Leukocyte Antigen - DR isotype (HLADR), HLA-DRA (gene 3122)
In words: BSK_CASM3C_HLADR: BioMAP Diversity Plus: CASM3C Assay for Human Leukocyte Antigen - DR isotype (HLADR) Biomarker Activity (AID 2283043).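 Further: cell-surface HLA-DR protein level quantified by ELISA.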 The conditions noted are these: primary human coronary artery smooth muscle cells; actives raise or lower the signal.

Read-out in experiment [13]: Macrophage colony-stimulating factor (MCSF), CSF1 (gene 1435)
Description: BSK_CASM3C_MCSF: BioMAP Diversity Plus: CASM3C Assay for Macrophage colony-stimulating factor (MCSF) Biomarker Activity (AID 2283044).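 Further: M-CSF protein amount quantified by ELISA after 24 h exposure.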 The conditions noted are these: primary human coronary artery smooth muscle cells; actives raise or lower the signal.

Read-out in experiment [14]: Low-density lipoprotein receptor (LDLR), LDLR (gene 3949)
Description: BSK_CASM3C_LDLR: BioMAP Diversity Plus: CASM3C Assay for Low-density lipoprotein receptor (LDLR) Biomarker Activity (AID 2283045).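 Further: LDLR protein level on the cell surface quantified by ELISA.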 The note with it: primary human coronary artery smooth muscle cells; actives raise or lower the signal.

Read-out in experiment [15]: Monocyte Chemoattractant Protein-1 (MCP1), CCL2 (gene 6347)
Description: BSK_CASM3C_MCP1: BioMAP Diversity Plus: CASM3C Assay for Monocyte Chemoattractant Protein-1 (MCP1) Biomarker Activity (AID 2283046).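 Further: MCP-1 level quantified by ELISA 24 h after dosing.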 The conditions noted are these: primary human coronary artery smooth muscle cells; actives raise or lower the signal.

The nature of experiment [16]: BSK_CASM3C_Proliferation: Cell Proliferation Assessment in the BioMAP Diversity Plus: CASM3C Assay (AID 2283047).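 Further: sulforhodamine B total protein stain as relative cell number at 560 nm; sub-confluent cells exposed 48 h before staining; fitted both ways against DMSO so gain or loss of cell number.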 The conditions noted are these: primary human coronary artery smooth muscle cells.
Read-out in experiment [17]: Monokine induced gamma interferon (MIG), CXCL9 (gene 4283)
In words: BSK_CASM3C_MIG: BioMAP Diversity Plus: CASM3C Assay for Monokine induced gamma interferon (MIG) Biomarker Activity (AID 2283048). The conditions noted are these: primary human coronary artery smooth muscle cells; actives raise or lower the signal.

Read-out in experiment [18]: serum amyloid A (SAA), SAA1 (gene 6288)
Description: BSK_CASM3C_SAA: BioMAP Diversity Plus: CASM3C Assay for serum amyloid A (SAA) Biomarker Activity (AID 2283049).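 Further: SAA protein level quantified by ELISA.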 The conditions noted are these: primary human coronary artery smooth muscle cells; actives raise or lower the signal.

A short description of experiment [19]: BSK_CASM3C_SRB: Viability Assessment in the BioMAP Diversity Plus: CASM3C Assay (AID 2283050). The note with it: primary human coronary artery smooth muscle cells.
Read-out in experiment [20]: Interferon-gamma inducible Protein 10 (IP10), CXCL10 (gene 3627)
In words: BSK_BE3C_IP10: BioMAP Diversity Plus: BE3C Assay for Interferon-gamma inducible Protein 10 (IP10) Biomarker Activity (AID 2283034). The note with it: primary human bronchial epithelial cells; actives raise or lower the signal. Put shortly:
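Using primary human bronchial epithelial cultures, the assay captures IP-10 by ELISA one day (24 h) after exposure. Parallel SRB staining of total protein flags overt cytotoxicity. Fits run bidirectionally relative to DMSO.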

Consider `CC1(C)CC(N=C=O)CC(C)(CN=C=O)C1` (stereo not given), for which the outcome in experiment [1], in experiment [2], in experiment [3], in experiment [4], in experiment [5] and in experiment [6] was inactive. In addition, the outcome in [7], in [8], in experiment [9], in [10], in experiment [11] and in experiment [12] was inactive. For the same compound, the result in [13], in experiment [15], in experiment [16], in [17], in experiment [18] and in experiment [19] was inactive. The AC50 in [14] was 6.43 µM (active).

As for `C=CCOC(=O)c1ccccc1C(=O)OCC=C`, the outcome in experiment [1], in experiment [2], in [3], in [20], in experiment [4] and in experiment [5] was inactive. The result in experiment [6], in [7], in [8], in experiment [9], in [10] and in experiment [11] was inactive. Further, the result in experiment [12], in experiment [13], in experiment [14], in experiment [15], in [16] and in experiment [17] was inactive. Moreover, the result in [18] and in [19] was inactive.

With `CCNc1cccc(C)c1`, the result in experiment [1], in experiment [2], in experiment [3], in [20], in experiment [4] and in experiment [5] was inactive. For the same compound, the result in [6], in [7], in experiment [8], in experiment [9], in experiment [10] and in [11] was inactive. The outcome in [12], in experiment [13], in experiment [14], in experiment [15], in experiment [16] and in experiment [17] was inactive. The outcome in experiment [18] and in experiment [19] was inactive.

Consider `Nc1ccc2c(c1)C(=O)c1ccccc1C2=O`, for which the result in experiment [1], in experiment [2], in [3], in [20], in experiment [4] and in experiment [5] was inactive. For the same compound, the result in [6], in experiment [7], in [8], in experiment [9], in [10] and in experiment [11] was inactive. For the same compound, the outcome in [12], in [13], in [14], in experiment [17], in experiment [18] and in experiment [19] was inactive. Also, in experiment [16], the AC50 is 14.3 µM (active).

As to `CCCCCCCC=O`, the result in experiment [1], in experiment [2], in experiment [3], in experiment [4], in [5] and in experiment [6] was inactive. Besides, the outcome in experiment [7], in experiment [8], in experiment [9], in [10], in experiment [11] and in experiment [12] was inactive. The outcome in [13], in [14], in experiment [15], in experiment [16], in experiment [17] and in experiment [18] was inactive. Also, in experiment [19], the result was inactive.

As to `COc1ccc(C)cc1N`, the outcome in experiment [1], in [2], in experiment [3], in experiment [4], in experiment [5] and in experiment [6] was inactive. Besides, the outcome in [7], in [8], in [9], in experiment [10], in [11] and in [12] was inactive. In addition, the outcome in [13], in [14], in experiment [15], in experiment [16], in [17] and in experiment [18] was inactive. In experiment [19], the result was inactive.

Turning to `CC(=O)C(C)=CC1C(C)=CCCC1(C)C` (stereo not given), the result in experiment [1], in experiment [2], in experiment [3], in [4], in experiment [5] and in [6] was inactive. For the same compound, the result in [7], in experiment [8], in experiment [9], in experiment [10], in experiment [11] and in experiment [12] was inactive. The outcome in experiment [13], in experiment [14], in experiment [15], in experiment [16], in experiment [17] and in experiment [18] was inactive. For the same compound, the outcome in [19] was inactive.
